HTR2A ag: activates the mouse 5-HT2A serotonin receptor; activation, % at 7.6 µM; CHO-K1 mHTR2A beta-arrestin complementation, luminescence; percent of 30 µM serotonin response; hit rate 0.66% among 360,000;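 active = activation above a run cutoff, the mean activation of all tested compounds plus 3 SD, cut at about 14% in these data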
ANO1 block: inhibitors of mouse TMEM16A calcium-activated chloride channel | HEK293 TMEM16A/YFP iodide influx fluorescence, ionomycin | AID 588511 | normalized B-score (activity score, 25-100; higher = stronger inhibition) at 10 µM | hit rate 1.2% among 310,000 | Q8BHY3;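 active = ratio plate-corrected score three or more library SD toward inhibition, starting fluorescence score within five deviations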;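 note: score derived from kinetic fluorescence span divided by baseline fluorescence per well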
ANO1 activ: activates or potentiates the mouse TMEM16A chloride channel; Q8BHY3; HEK293 TMEM16A/YFP-H148Q/I152L, iodide quench fluorescence; hits give low values; B-score at 10 µM; hit rate 0.3% among 340,000; AID 623877;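 active = fluorescence-ratio B-score plate-corrected deviation score at least 3 library SD below zero, with starting fluorescence score within 5 deviations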;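 note: channel opened by trigger with iodide after compound preincubation; score built on the fluorescence ratio of max minus min over baseline; more negative score means more quench and so TMEM16A activation or potentiation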
NOD2 RIPK2 PPI: blocks binding of human NOD2 to RIPK2 | O43353 | hit rate 0.38% among 360,000 | CHO BLA complementation NOD2-RIPK2, CCF4 ratio | AID 624267 | inhibition, % at 4.98 µM; in the data active = inhibition above about 21%
TLR4-MyD88 BLA: blocks binding of human TLR4 to MyD88 | HeLa CL3-4 TLR4/MyD88 BLA complementation, FRET ratio | inhibition, % at 8.4 µM | AID 861 | hit rate 0.18% among 200,000 | O00206+Q99836; in the data active = inhibition above about 25%
TLR9-MyD88 inh: inhibitors of human TLR9-MyD88 binding. Q9NR96+Q99836. CHO BLA complementation TLR9-MyD88, CCF4 FRET ratio. inhibition, % at 4.98 µM. hit rate 0.21% among 340,000;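 active = inhibition above the mean over all tested compounds plus 3 SD, cut at about 21% in these data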
Target sequence (Q99836 whole entry, looked up): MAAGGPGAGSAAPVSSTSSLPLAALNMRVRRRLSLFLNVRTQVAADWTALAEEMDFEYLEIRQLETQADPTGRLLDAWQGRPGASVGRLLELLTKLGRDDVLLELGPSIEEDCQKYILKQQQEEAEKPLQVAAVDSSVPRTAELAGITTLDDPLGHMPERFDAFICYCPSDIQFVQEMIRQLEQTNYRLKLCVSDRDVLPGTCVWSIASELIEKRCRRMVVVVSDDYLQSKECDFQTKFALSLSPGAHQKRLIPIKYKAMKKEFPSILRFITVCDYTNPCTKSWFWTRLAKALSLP
Target sequence (Q9NR96 whole entry, looked up): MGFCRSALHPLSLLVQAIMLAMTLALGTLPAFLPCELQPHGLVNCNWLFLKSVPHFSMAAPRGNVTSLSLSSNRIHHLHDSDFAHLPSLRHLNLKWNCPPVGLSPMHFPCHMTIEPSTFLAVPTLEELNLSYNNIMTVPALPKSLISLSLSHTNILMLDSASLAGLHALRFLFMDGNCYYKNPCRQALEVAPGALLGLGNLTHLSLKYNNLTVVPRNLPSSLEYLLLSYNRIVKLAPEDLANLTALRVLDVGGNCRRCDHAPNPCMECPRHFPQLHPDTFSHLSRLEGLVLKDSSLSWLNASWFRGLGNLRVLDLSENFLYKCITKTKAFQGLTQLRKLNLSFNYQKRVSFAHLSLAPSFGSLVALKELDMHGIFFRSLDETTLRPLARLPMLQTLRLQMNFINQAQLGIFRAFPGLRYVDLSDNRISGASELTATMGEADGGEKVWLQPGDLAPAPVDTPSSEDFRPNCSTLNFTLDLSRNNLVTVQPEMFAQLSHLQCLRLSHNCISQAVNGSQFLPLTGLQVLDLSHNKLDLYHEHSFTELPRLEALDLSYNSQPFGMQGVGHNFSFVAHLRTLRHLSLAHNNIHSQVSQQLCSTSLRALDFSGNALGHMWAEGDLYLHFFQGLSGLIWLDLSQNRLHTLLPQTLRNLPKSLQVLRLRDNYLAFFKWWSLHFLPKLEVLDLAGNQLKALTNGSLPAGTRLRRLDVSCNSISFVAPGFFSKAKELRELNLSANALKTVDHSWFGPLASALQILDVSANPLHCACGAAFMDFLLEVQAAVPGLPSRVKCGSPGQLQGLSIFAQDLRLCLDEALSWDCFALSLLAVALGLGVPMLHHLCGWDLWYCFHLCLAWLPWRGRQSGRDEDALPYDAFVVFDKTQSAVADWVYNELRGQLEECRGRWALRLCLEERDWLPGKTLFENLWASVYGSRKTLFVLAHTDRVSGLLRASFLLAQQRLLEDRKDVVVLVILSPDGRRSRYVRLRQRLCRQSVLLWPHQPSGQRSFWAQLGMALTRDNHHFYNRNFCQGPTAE
NOD2-RIPK2 conf: confirmation of human NOD2-RIPK2 interaction inhibitors | shares compounds with NOD2 RIPK2 PPI | CHO cells, NOD2-RIPK2 BLA complementation, CCF4 FRET | inhibition, % at 4.98 µM | hit rate 70% among 1,200;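 active = mean inhibition across replicates above a set limit taken from the earlier primary screen, cut at about 21% in these data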
NOD2 BLA counter: hits BLA reporter in NOD2-RIPK2 inhibitor counterscreen | shares compounds with NOD2 RIPK2 PPI | hit rate 57% among 1,200 | inhibition, % at 4.98 µM | CHO BLA reporter, CCF4 FRET ratio;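 active = mean inhibition above the low-control mean inhibition plus three low-control SD, cut at about 11% in these data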
Large screens that a line does not name were inactive (follow-up assays come after a bar, where shown). Rows were chosen to be rich in hits. Some 2.4% of all compounds tested hit in one or more screens of this group.

Nc1ccc2cc3[nH]c4cc(N)ccc4c3nc2c1	NOD2 RIPK2 PPI 39 (no result: ANO1 block, TLR4-MyD88 BLA) | NOD2-RIPK2 conf 73 | NOD2 BLA counter 66
C=C1CC2(OC1=O)c1ccccc1CCc1ccccc12	NOD2 RIPK2 PPI 83.8 (no result: ANO1 block, TLR4-MyD88 BLA) | NOD2-RIPK2 conf 89.6 | NOD2 BLA counter 25.2
Cc1cccc(C)c1NC(=O)c1nc(S(=O)(=O)Cc2ccccc2)ncc1Cl	NOD2 RIPK2 PPI 54.8 (no result: TLR4-MyD88 BLA) | NOD2-RIPK2 conf 47.9 | NOD2 BLA counter inactive
CCOC(=O)c1ccc(N/C=C/C(=O)c2ccccc2)cc1	none
COCCCNc1c2c3c(cccc3[nH]c1=O)C(=O)c1ccccc1-2	NOD2 RIPK2 PPI 32.3 | NOD2-RIPK2 conf 37.4 | NOD2 BLA counter 41.1
S=c1[nH]nc(-c2cc3c(s2)-c2ccccc2CC3)o1	NOD2 RIPK2 PPI 30.4 | NOD2-RIPK2 conf 25.4 | NOD2 BLA counter 38.5
COc1ccc(Nc2nc3cc(C)ccc3cc2C#N)cc1	NOD2 RIPK2 PPI 21.2 (no result: TLR4-MyD88 BLA) | NOD2-RIPK2 conf inactive | NOD2 BLA counter 16.8
CCCC(/C=C/c1ccc(OC(C)=O)cc1)=C1/c2ccccc2C(=O)N1c1ccccc1	NOD2 RIPK2 PPI 25.2 (no result: ANO1 block, TLR4-MyD88 BLA) | NOD2-RIPK2 conf inactive | NOD2 BLA counter 28.1
COC(=O)c1ccc2c(c1)C(=O)/C(=C/c1ccc(C)cc1)O2	none
O=C1NC(=O)C2(CCc3ccccc32)N1 (configuration not stated)	none
CC(C)N=C1SC(CC(=O)Nc2ccccc2)C(=O)N1C(C)C (configuration not stated)	none
COc1ccc(C2=CC(=O)N(Nc3ccccc3)C2=O)cc1	NOD2 RIPK2 PPI 42.2 (no result: ANO1 activ, TLR9-MyD88 inh) | NOD2-RIPK2 conf 55.4 | NOD2 BLA counter inactive
c1ccc(Cc2nn3c(-c4ccncc4)nnc3s2)cc1	none
Cc1ccc(CC(NC(=O)c2ccccc2)C(=O)NC(CC(C)C)C(=O)O)cc1 (configuration not stated)	NOD2 RIPK2 PPI 58.8 | NOD2-RIPK2 conf inactive | NOD2 BLA counter inactive
CCCCn1c(-c2nn(C)c(C)c2Cl)n[nH]c1=S	none
O=C(Oc1ccc2ccccc2c1Cl)N1CCCC1	none
O=C1Nc2cc(C(=O)NCCN3CCCCCC3)ccc2S/C1=C/c1ccccc1F	NOD2 RIPK2 PPI 22 (no result: ANO1 block, ANO1 activ, TLR4-MyD88 BLA) | NOD2-RIPK2 conf 49 | NOD2 BLA counter 51
COc1cc(N2C(=O)C=CC2=O)c(OC)cc1Cl	NOD2 RIPK2 PPI 51 (no result: TLR4-MyD88 BLA) | NOD2-RIPK2 conf 80 | NOD2 BLA counter 23
O=[N+]([O-])c1ccc(NN=Cc2ccc(O)cc2O)nc1	NOD2 RIPK2 PPI 22 (no result: ANO1 block, TLR4-MyD88 BLA) | NOD2-RIPK2 conf inactive | NOD2 BLA counter 15
CCOC(=O)C1(C)CCN1C(=O)/C=C/c1ccccc1 (configuration not stated)	NOD2 RIPK2 PPI 21 (no result: ANO1 block, ANO1 activ, TLR4-MyD88 BLA, TLR9-MyD88 inh) | NOD2-RIPK2 conf inactive | NOD2 BLA counter inactive
OC[C@@H]1[C@@H](c2ccc(F)cc2)C(c2cccc(Cl)c2)=NN1c1ccccc1	NOD2 RIPK2 PPI 29 (no result: ANO1 block, ANO1 activ, TLR4-MyD88 BLA) | NOD2-RIPK2 conf 30 | NOD2 BLA counter 54
COc1ccc(O)c(/C=N/NC(=S)NCCc2ccccc2)c1	NOD2 RIPK2 PPI 25.9 (no result: TLR4-MyD88 BLA) | NOD2-RIPK2 conf 28.6 | NOD2 BLA counter 23.4
COC(=O)Nc1ccc(SCC(=O)c2cccc([N+](=O)[O-])c2)cc1	NOD2 RIPK2 PPI 22 (no result: TLR4-MyD88 BLA) | NOD2-RIPK2 conf inactive | NOD2 BLA counter inactive
COc1cc2ccc(=O)oc2cc1O	NOD2 RIPK2 PPI 29.6 (no result: TLR4-MyD88 BLA) | NOD2-RIPK2 conf inactive | NOD2 BLA counter 38.5
CN(C)Cc1c(O)ccc2c(-c3ccccc3)cc(=O)oc12	none
Nc1ncnc2c1ncn2C1CCC(CO)C(O)C1 (configuration not stated)	none
CC(C)C[C@H](NC(=O)N1CCn2c1nc1ccccc12)C(=O)NCCc1ccccc1	none (no result: TLR4-MyD88 BLA)
CCCCN(C)CC(O)Cn1cc(/C=C/C(=O)c2ccc(C)cc2)c2ccccc21 (configuration not stated)	NOD2 RIPK2 PPI 31.8 (no result: TLR4-MyD88 BLA) | NOD2-RIPK2 conf 43.9 | NOD2 BLA counter 41.3
CC1CCC(NC(=O)CN(C)S(=O)(=O)c2ccc3c(c2)CCC(=O)N3)CC1 (configuration not stated)	none (no result: TLR4-MyD88 BLA)
Cc1ccc(S(=O)(=O)NCCCCCCNS(=O)(=O)c2ccc(C)cc2)cc1	none (no result: ANO1 block, ANO1 activ, TLR4-MyD88 BLA)
COc1ccc(S(N)(=O)=O)cc1C(=O)NCC(C)(C)N1CCOCC1	none (no result: TLR4-MyD88 BLA)
OC[C@@H]1[C@@H](c2ccc(Cl)cc2)C(c2cccc(Cl)c2)=NN1c1ccccc1	NOD2 RIPK2 PPI 34 (no result: ANO1 block, ANO1 activ, TLR4-MyD88 BLA) | NOD2-RIPK2 conf 30 | NOD2 BLA counter 59
